Screening results (PubChem)
Sampled rows, rich in hits. Any-hit rate of the full collection: about 7%.
USP30 block: human USP30 deubiquitinase inhibition. Q70CQ3. purified USP30, Ub-rhodamine cleavage fluorescence. inhibition, % at 25 µM. 47,000 tested, 5.3% active
USP28 block: human USP28 deubiquitinase inhibition | AID 1645857 | purified USP28, Ub-rhodamine cleavage fluorescence, 30 min | 47,000 tested, 3% active | Q96RU2 | inhibition, % at 25 µM
Target sequence (Q96RU2 whole entry, looked up): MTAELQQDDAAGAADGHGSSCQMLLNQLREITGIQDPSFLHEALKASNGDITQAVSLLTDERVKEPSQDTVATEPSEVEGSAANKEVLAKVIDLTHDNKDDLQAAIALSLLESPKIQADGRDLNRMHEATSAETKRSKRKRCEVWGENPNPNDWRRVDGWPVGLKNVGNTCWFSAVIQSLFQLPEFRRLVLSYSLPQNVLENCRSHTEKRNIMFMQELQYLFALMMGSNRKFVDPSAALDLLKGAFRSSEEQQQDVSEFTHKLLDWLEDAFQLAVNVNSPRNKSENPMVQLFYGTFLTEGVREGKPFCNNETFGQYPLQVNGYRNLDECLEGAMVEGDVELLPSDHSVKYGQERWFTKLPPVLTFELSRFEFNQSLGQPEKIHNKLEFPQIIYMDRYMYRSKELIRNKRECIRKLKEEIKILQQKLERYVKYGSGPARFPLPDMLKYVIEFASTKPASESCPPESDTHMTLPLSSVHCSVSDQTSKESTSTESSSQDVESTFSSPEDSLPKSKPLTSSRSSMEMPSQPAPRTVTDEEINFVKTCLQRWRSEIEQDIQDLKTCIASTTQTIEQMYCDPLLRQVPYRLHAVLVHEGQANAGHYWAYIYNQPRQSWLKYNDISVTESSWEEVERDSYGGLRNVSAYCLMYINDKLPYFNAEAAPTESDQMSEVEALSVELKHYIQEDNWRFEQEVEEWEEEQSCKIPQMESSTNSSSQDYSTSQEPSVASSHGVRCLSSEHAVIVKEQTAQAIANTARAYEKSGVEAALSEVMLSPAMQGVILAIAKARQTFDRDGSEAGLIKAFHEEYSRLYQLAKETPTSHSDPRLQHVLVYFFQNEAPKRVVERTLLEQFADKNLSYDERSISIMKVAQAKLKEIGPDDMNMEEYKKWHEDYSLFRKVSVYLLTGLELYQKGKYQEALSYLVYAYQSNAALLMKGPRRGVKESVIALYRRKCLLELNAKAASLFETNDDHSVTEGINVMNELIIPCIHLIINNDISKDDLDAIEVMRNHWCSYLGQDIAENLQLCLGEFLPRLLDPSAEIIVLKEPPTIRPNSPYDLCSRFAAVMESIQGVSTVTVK
Starred values were filed as active, the others as inactive. No stated cut-off is given here; in the data, active means inhibition above about 30%; inactive means the rest.

SMILES	USP30 block	USP28 block
CCc1ccc(-c2nc(SCC(=O)Nc3ccc4[nH]c(=O)[nH]c4c3)n[nH]2)cc1	58*	23
O=C(NCCCN1CCCC1=O)c1ccc(N2CCCC2=O)cc1	2	0
COc1ccccc1NC(=O)C1=C(C)Nc2nc3ccccc3n2C1c1ccncc1 (stereo not given)	5	1
CN1CCC2(CN(S(C)(=O)=O)CC23CCN(C(=O)NCc2ccccc2)CC3)C1=O (stereo not given)	0	-2
COc1ccc(S(=O)(=O)Nc2ccc(NC(C)=O)cc2)cc1N(C)S(=O)(=O)c1ccc(Cl)cc1	3	4
O=C(NCC(c1ccsc1)N1CCOCC1)c1cccc(Cl)c1 (stereo not given)	7	-6
COc1ccc(NC(=O)c2ccc(CN(c3ccc(C)c(C)c3)S(C)(=O)=O)cc2)cc1	-58	0
O=C(c1ccc(Cl)cc1)N1CCCC(C(=O)N2CCCc3ccccc32)C1 (stereo not given)	-51	-9
CC(C)(C)c1ccc(Cn2nnc3c(=O)[nH]c(C4CCN(C(=O)Nc5ccc(C#N)cc5)CC4)nc32)cc1	8	13
Nc1c(C(=O)NCc2ccc3c(c2)OCO3)nnn1Cc1ccc(Br)cc1F	75*	40*
Cc1ccc(C)c(NC(=O)c2ccc(N3C(=O)C(C)CS3(=O)=O)cc2Cl)c1 (stereo not given)	10	8
CC1c2ccsc2CCN1C(=O)c1cccn1C (stereo not given)	-4	-4
Cc1c(-c2noc(-c3ccccc3)n2)nnn1Cc1cccc(F)c1	10	0
Cc1cccc(NC(=O)Cn2cnc(-c3noc(-c4ccccc4)n3)c2)c1C	44*	39*
CCOc1cccc2nnc(NC(=O)Nc3ccccc3CC)n12	54*	10
O=S(=O)(Nc1cccc(-c2nnc(-c3ccccc3)o2)c1)c1ccccc1	-1	-7
O=C(CC1CSc2nccc(=O)n21)N1CCCc2ccccc21 (stereo not given)	23	2
COc1ccc(NC(=O)c2ccc(-c3nc4ccccc4s3)o2)cc1S(=O)(=O)N1CCOCC1	-125	-26
CN1CCn2c(-c3cccc(F)c3)cnc2C12CCNCC2	7	13
COc1ccc(C(=O)NCc2csc3ccccc23)cc1	64*	35*
Cc1ccc(C2=NC3(CCN(C(=O)Cc4ccccc4)CC3)NC2=O)cc1	12	0
CC(C)OC(=O)c1cc2c(ccn2-c2ccc(F)cc2)n1CC(=O)Nc1ccc2c(c1)OCCO2	-106	-29
Cc1ccc(NC(=O)COC(=O)Cn2cnc3c2c(=O)n(C)c(=O)n3C)cc1F	0	6
CCOc1ccc(NC(=O)CSc2nnc(-c3ccccn3)n2Cc2ccco2)cc1	-38	-9
COc1ccc(-c2cc(C(=O)NCCC3=CCCCC3)nn2C2CCS(=O)(=O)C2)cc1 (stereo not given)	17	43*
SMILES	USP30 block	USP28 block
COc1ccc(-c2cc(C(=O)NC3CC3)nn2C2CCS(=O)(=O)C2)cc1 (stereo not given)	17	0
CCc1ccc(NC(=O)CSc2nnnn2-c2cccnc2)cc1	12	31*
O=C(Cc1ccc(F)cc1)N1CCC(Cc2nc(-c3cnccn3)no2)CC1	-4	-16
O=C(CN(Cc1ccc(Cl)cc1)S(=O)(=O)c1ccc(Cl)cc1)N1CCOCC1	63*	16
O=C(NCc1cccc(C(F)(F)F)c1)c1ccc(-n2cccn2)nc1	32*	6
Cc1nnc(-c2cc(C)n(CC(=O)NCc3ccccc3Cl)c2C)o1	18	9
COc1ccc(-n2ccc(=O)c(-c3nc(-c4ccccc4C)no3)n2)cc1	38*	11
CCCCN1CCN(C(=O)c2cnc(-c3ccc(F)cc3)nc2-c2ccncc2)CC1	-22	-24
COc1ccc2c(Cl)c(C(=O)Nc3cccc(Cl)c3C)sc2c1	-17	-8
Cc1nc2nc3c(cn2n1)C(=O)CC(c1ccco1)C3 (stereo not given)	-145	-3
Cc1ocnc1C(=O)N1CCC2(C/C=C/CCOc3ccccc3C(=O)NC2)CC1	25	11
Cc1ccc2c(c1)[nH]c1c(=O)n(Cc3cccnc3)cnc12	24	20
O=C(CCc1ccccc1)N1CCN(c2cc(-c3cccnc3)[nH]n2)CC1	30*	14
Cc1ccc2c(c1)OCC(=O)N2Cc1nc(-c2cccc(F)c2)no1	35*	26
O=C(NCc1cccnc1)c1nnc(-c2ccc(S(=O)(=O)N3CCCCC3)cc2)o1	19	8
CC1=CC(=O)CC(C)(C)C1(O)/C=C/C(C)=C\C(=O)O (stereo not given)	26	7
c1ccc(CCNc2nc(-c3ccccc3)c(-c3ccccc3)s2)cc1	12	0
O=C(COc1ccccc1)Nc1ccc2c(c1)CN(C(=O)c1ccco1)CC2	-5	26
COc1ccc(-c2cc(-c3ccc(O)cc3)nc(N)c2C#N)cc1OC	50*	73*
COc1cc2c(=O)n(CCC(=O)NC3CCCC3)c(=O)n(CC(=O)Nc3cccc(Cl)c3)c2cc1OC	24	18
NC(=O)c1cccc(OCCOc2ccccc2)c1	49*	15
CCOc1ccccc1NC(=O)c1cc(S(=O)(=O)N2CCCCC2)ccc1F	29	28
N#Cc1ccc(C(=O)Oc2ccc3c(C(F)(F)F)cc(=O)oc3c2)cc1	-2	0
O=C(CSc1nnc2ccc(-c3ccc4c(c3)OCO4)nn12)NCC1CCCO1 (stereo not given)	42*	10
Cc1nc(-c2ccccn2)sc1C(=O)Nc1ccc(C#N)cc1	54*	12
SMILES	USP30 block	USP28 block
Cc1ccc2c(C)nc(Nc3ncc4c(n3)CC(c3ccco3)CC4=O)nc2c1 (stereo not given)	38*	29
Cc1ccc(-c2cc3c(=O)n(Cc4noc(CN5CCCCC5C)n4)ccn3n2)cc1 (stereo not given)	-73	-15
COC(=O)c1cc2cc(NS(=O)(=O)c3ccc(Cl)cc3)ccc2s1	7	11
CC(=O)N1CCCC(c2nc(N3CCOCC3)ncc2-c2cccnc2)C1 (stereo not given)	37*	24
O=C(O)C1CCN(C(=O)[C@H](Cc2ccccc2)NC(=O)N2CCn3c2nc2ccccc23)CC1	2	11
CN(C(=O)c1ccc(C(=O)c2ccccc2)cc1)c1nnc(C23CC4CC(CC(C4)C2)C3)s1	33*	21
O=C(O)CCC(=O)Nc1ccc(-c2cnc(-c3ccc(NC(=O)CCC(=O)O)cc3)nc2)cc1	0	-17
COc1ccc(NC(=O)N2CCCn3c(nc4ccccc43)C2)cc1	2	10
Cc1cc(=O)n(CC(=O)Nc2ccc3c(c2)OCCO3)c2c1c(C)nn2-c1ccccc1	2	-12
O=C(CN(Cc1ccccc1)S(=O)(=O)c1ccc(Cl)cc1)Nc1ccc(N2CCOCC2)cc1	-27	2
COCCCNC(=O)Cn1c(=O)n(Cc2ccc(C(=O)NCc3ccccc3OC)cc2)c(=O)c2ccccc21	53*	27
CCOc1ccc(NC(=O)CSc2nnc(Cc3cccc4ccccc34)n2C)cc1	46*	67*
O=C(Nc1ccc(S(=O)(=O)N2CCCCC2c2cccnc2)cc1)c1ccc2c(c1)OCO2 (stereo not given)	44*	41*
CC1Oc2ccccc2C(=O)N(CC(=O)c2ccc3c(c2)OCCO3)C1=O (stereo not given)	23	31*
Cc1ccc(-c2cc(C(=O)Nc3ccc4c(c3)OCCO4)c3ccccc3n2)o1	-41	7
